Most compounds without a hit are left out; they make up all but 2% or so of the library.
CHT PAM = human CHT allosteric activation; Q9GZV3; CHT-expressing cells, membrane potential dye, choline EC20; active compounds read high; LV-AA mutant CHT in HEK293 cells; B-score at 10 µM; hit rate 0.49% among 310,000;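 active = initial fluorescence not abnormally high and integrated response B-score, plate-corrected, over 3 SD above library mean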
Kir21 block = Kir2.1 (mouse) channel inhibition; AID 1672; P35561; B-score at 10 µM; hit rate 0.85% among 310,000; HEK293-Kir2.1, FluxOR thallium flux fluorescence; active compounds read low;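 active = fluorescence ratio B-score at or below minus 3 SD of library scores, with starting-brightness B-score within 2 SD, cut at about -4.2 in these data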;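 note: channel flux triggered by added potassium and thallium sulfate stimulus; B-score of peak minus minimum fluorescence over baseline after thallium stimulus; more negative B-score means stronger Kir2.1 block with less thallium influx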
Target sequence (P35561 whole entry, looked up): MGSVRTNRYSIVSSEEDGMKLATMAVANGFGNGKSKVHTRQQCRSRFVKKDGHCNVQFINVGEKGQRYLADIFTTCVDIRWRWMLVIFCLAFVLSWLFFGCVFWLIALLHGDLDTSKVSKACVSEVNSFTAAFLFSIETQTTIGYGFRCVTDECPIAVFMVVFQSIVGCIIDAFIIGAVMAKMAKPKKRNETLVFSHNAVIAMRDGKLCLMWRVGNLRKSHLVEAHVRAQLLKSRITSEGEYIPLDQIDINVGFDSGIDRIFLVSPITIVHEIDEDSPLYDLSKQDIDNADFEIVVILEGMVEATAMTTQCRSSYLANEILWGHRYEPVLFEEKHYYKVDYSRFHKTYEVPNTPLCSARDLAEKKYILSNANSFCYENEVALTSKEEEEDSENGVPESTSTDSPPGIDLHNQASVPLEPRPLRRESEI
H9c2 TAG inh = reduces triacylglycerol accumulation in H9c2 cells; Nile Red lipid (TAG) fluorescence; cells loaded with 200 µM oleic acid; inhibition, % at 12.5 µM; hit rate 0.66% among 230,000; AID 651582;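 active = pattern-corrected inhibition of lipid staining of at least 50% with the nuclear-stain viability signal not falling by more than 50%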;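 note: 0% = DMSO wells and 100% = triacsin C control wells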
CHT block = human CHT choline transport inhibition. CHT-expressing cells, membrane potential dye, choline response; active compounds read low. B-score at 10 µM. hit rate 0.86% among 310,000;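 active = B-score over 3 SD under the library average, and starting fluorescence ratio not unusually high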;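 note: choline stimulus applied at its EC90 after an EC20 pre-addition; B-score computed on integrated fluorescence ratio after choline addition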
CHT block conf = confirmation of human choline transporter CHT inhibitors | shares compounds with CHT block | CHT-expressing cells, choline membrane potential dye; LV-to-AA substituted CHT, HEK293 cells | CHT activity remaining % of control (active compounds read low), % at 10 µM | hit rate 70% among 2,400 | AID 493221;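 active = choline transporter activity left, mean of duplicates at 10 µM, below buffer-only control mean minus 3 SD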;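 note: depolarization triggered by choline at its EC90 following an EC20 pre-addition; 0% = hemicholinium-3 full block and 100% = buffer-only control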
HEK293 MPD ctr = counter-screen for CHT inhibitors: effect in parental HEK293 cells; shares compounds with CHT block; membrane potential dye, choline response; active = decrease or increase beyond buffer ±3SD; membrane potential ratio readout (active if shifted either direction beyond buffer ±3SD; no single direction) at 10 µM; hit rate 4% among 2,400;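 note: parental cells lack the transporter so any hit is non-specific; ratio is peak minus trough fluorescence over baseline after EC90 choline challenge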
* marks the source's active call; other numbers are inactive results; i = inactive; nt = no result shown.

SMILES	CHT PAM	Kir21 block	H9c2 TAG inh	CHT block	CHT block conf	HEK293 MPD ctr
CCC(=O)Nc1cc(Cl)ccc1N1CCN(C(=O)CC)CC1	i	-4.08e-16	nt	-8.09*	66.6%*	i
CCOc1ccccc1Nc1nnc(SCC(=O)Nc2nc(-c3ccc(OC)cc3)cs2)s1	i	-1.33	35.5	i	nt	nt
Cc1ccccc1OC(C)C(=O)Nc1ccc(S(=O)(=O)Nc2nccs2)cc1 (stereo unspecified)	i	-0.07	nt	-7.21*	47.2%*	i
COc1ccc(Nc2nc(-c3sc(N)nc3C)cs2)cc1	i	0.21	3.5	i	nt	nt
O=C(CCc1ccc(S(=O)(=O)N2CCOCC2)cc1)N/N=C/c1ccc(O)c(O)c1O	i	0.62	7.5	-11.6*	i	i
C=Cn1cc[n+](CC(=O)c2ccc(C)cc2)c1	i	1.23	-5.0	i	nt	nt
Cc1ccc(OCc2nnc(SC(C)C(=O)O)n2Cc2ccccc2)cc1 (stereo unspecified)	i	-0.49	0.9	i	nt	nt
CCc1nnc(NS(=O)(=O)c2ccc(NC(=O)c3cc(Cl)ccc3Cl)cc2)s1	i	2.08	7.7	-6.07*	30.2%*	i
CS(=O)(=O)C1=NN2C(=N)/C(=C\c3ccc(OC(=O)c4ccco4)cc3)C(=O)N=C2S1	i	0.16	nt	-6.85*	60.0%*	i
O=S(=O)(Nc1ccc2cn[nH]c2c1)c1ccc(Cl)cc1	i	-2.76	nt	i	nt	nt
Cc1cc(=O)n2c3ccccc3n(CC(O)CN3CCC(C)CC3)c2c1C#N (stereo unspecified)	nt	-0.49	-4.4	nt	nt	nt
CCCN1CCN(CCCNC(=O)c2cc3c(s2)-c2c(C)cccc2OC3)CC1	i	-0.85	nt	i	nt	nt
CC(=O)NCC(=O)N(Cc1ccco1)C1(C(=O)NC2CCCCC2)CCCCC1	i	-1.15	-7.1	-5.57*	i	i
Cc1ccc(NC(=O)c2ccc(CN3CC(=O)N4CCCCC4C3=O)cc2)c(C)c1 (stereo unspecified)	i	-0.07	-11.6	-5.49*	9.5%*	i
COc1ccc(OC)c(S(=O)(=O)N2CCCC(C(=O)NCc3ccco3)C2)c1 (stereo unspecified)	i	0.08	nt	i	nt	nt
O=C(C1CCCN(c2ncnc3c2nc2n3CCCCC2)C1)N1CCN(c2ccc(Cl)cc2)CC1 (stereo unspecified)	i	0.65	nt	-7.8*	40.5%*	i
Cn1cnnc1Sc1ccc(C(=O)NCCC(c2ccccc2)c2ccccc2)cc1[N+](=O)[O-]	i	-0.93	4.5	-10.3*	31.6%*	i
COCCCNC(=O)C[C@H]1C[C@H](C(=O)N(C(C)C)C(C)C)[C@@]2(C)c3[nH]c4ccc(Cl)cc4c3CCN2C1=O	nt	nt	15.4	nt	nt	nt
Cc1cc(=O)oc2cc(OCC(=O)Nc3ccc4[nH]c(=O)[nH]c4c3)ccc12	i	-1.08	-8.2	i	nt	nt
COC(=O)c1ccccc1NC(=O)COC(=O)C1CCCCC1	i	2.34	-1.7	i	nt	nt
CCOC1(C(F)(F)F)NC(=O)N(Cc2ccc(OC)cc2)C1=O (stereo unspecified)	i	-1.82	nt	i	nt	nt
CCCCNc1nc(CC)c2c(c1C#N)CCCC2	i	-1.95	nt	i	nt	nt
C=CC(=O)N=c1sc2ccccc2n1-c1ccccc1	i	-1.65	12.8	-6.17*	37.2%*	i
CCNc1nc2[nH]c(=O)c3c(c2s1)OC(N)=C(C#N)C3c1ccc(C)cc1 (stereo unspecified)	i	0.13	-9.1	-4.95*	67.3%*	i
CC1CCCCC1NC(=O)c1ccc(NC2=NC3CS(=O)(=O)CC3S2)cc1 (stereo unspecified)	i	-0.41	nt	i	nt	nt
COc1cccc(NC(=O)c2nc(S(C)(=O)=O)ncc2Cl)c1	i	-6.33*	nt	-6.85*	36.0%*	i
O=S(=O)(Nc1nc(-c2ccccc2)cs1)c1cccc(C(F)(F)F)c1	i	1.63	nt	-7.68*	51.0%*	i
Cc1ccc(/C=C2\SC(=S)N(c3c(C)n(C)n(-c4ccccc4)c3=O)C2=O)cc1	i	1.14	nt	-5.36*	59.9%*	i

Assay outcomes: PubChem, several laboratories
